Experimental data as given in PubChem BioAssay (NCATS).
Records with an inconclusive call do not appear. Unmarked numbers belong to inactive results. The source made the active and inactive calls. Calls follow the shape of the full dose curve.

Assay: Primary qHTS for inhibitors of SARS-S pseudo-typed particle cell entry (AID 1479145); also: nearly all actives have a fitted effect of over 45% in size
Conditions: SARS-S pseudotyped particle cell entry, luciferase reporter; series mostly up to 57.1 µM; activity change, negative = inhibition: at the top concentration
% is scaled to controls: 0 for no effect and ±100 for the full control effect; potency is read from the fitted curve at half-maximal effect.

SMILES	activity change, negative = inhibition	Potency	outcome
CC(=O)OCC(=O)[C@@]1(O)CC[C@H]2[C@@H]3C[C@H](C)C4=CC(=O)C=C[C@]4(C)[C@H]3[C@@H](O)C[C@@]21C	-19.1%	–	–
O=C(/C=C/c1cccc(S(=O)(=O)Nc2ccccc2)c1)NO	–	10 µM (active)	–
CCCC1C(=O)N2C(N(C)C)=Nc3ccc(C)cc3N2C1=O (stereo unspecified)	-12.6% [at 114 µM]	–	–
CCCCCCCCCCCCCCCCCC(=O)OCC(C)O (stereo unspecified)	–	–	inactive [at 114 µM]
CC(C)(O)CNc1nc(Nc2ccnc(C(F)(F)F)c2)nc(-c2cccc(C(F)(F)F)n2)n1	2.6%	–	–
COc1ccc(C[C@H](C)NC[C@@H](O)c2ccc(O)c(NC=O)c2)cc1	–	–	inactive
C/C=C/C=C/C(=O)O	-2.72%	–	–
O=C(OCc1ccccc1)c1cccnc1	–	–	inactive
O=C(NNCS(=O)(=O)O)c1ccncc1	-23.8%	–	–
CC(C)=C/C(C)=N\Nc1nncc2ccccc12	-1.26%	–	–
O=C(O)CC(O)CC(O)/C=C/c1c(C2CC2)nc2ccccc2c1-c1ccc(F)cc1 (stereo unspecified)	-83%	–	–
OCC(O)COc1ccc(Cl)cc1 (stereo unspecified)	-26.7% [at 171 µM]	–	–
CS(=O)(=O)n1cc2c(n1)CN([C@H]1CO[C@H](c3cc(F)ccc3F)[C@@H](N)C1)C2	-19%	–	–
CCCC[C@H](C)C[C@H](O)/C=C/[C@H]1[C@H](O)CC(=O)[C@@H]1CCCC/C=C/C(=O)O	-23.7%	–	–
O=C(O)[C@H](O)[C@@H](O)[C@H](O)[C@H](O)CO	4.73%	–	–
C#C[C@]1(O)CC[C@@H]2[C@@H]3CCC4=CCCC[C@@H]4[C@H]3C(=C)C[C@@]21CC	–	–	inactive
N[C@@H]1CCCCN(c2c(F)cc3c(=O)c(C(=O)O)cn(C4CC4)c3c2Cl)C1	–	–	inactive
CO[C@H]1C[C@@H]2CC[C@@H](C)[C@@](O)(O2)C(=O)C(=O)N2CCCC[C@H]2C(=O)O[C@H]([C@H](C)C[C@@H]2CC[C@@H](OC(=O)C(C)(CO)CO)[C@H](OC)C2)CC(=O)[C@H](C)/C=C(\C)[C@@H](O)[C@@H](OC)C(=O)[C@H](C)C[C@H](C)/C=C/C=C/C=C/1C	–	–	inactive [at 26.4 µM]
CN(C)C=Nc1c(I)cc(I)c(CCC(=O)O)c1I	2.24%	–	–
CCC(C(=O)O)[C@H]1CC[C@H](C)[C@H]([C@@H](C)[C@H](O)[C@H](C)C(=O)[C@H](CC)[C@H]2OC3(C=C[C@@H](O)[C@]4(CC[C@@](C)([C@H]5CC[C@](O)(CC)[C@H](C)O5)O4)O3)[C@H](C)C[C@@H]2C)O1 (stereo partly specified)	–	3.98 µM (active)	–
CC=CC1C(C(=O)OCc2c(F)c(F)c(COC)c(F)c2F)C1(C)C (stereo unspecified)	-15.9%	–	–
CCCCCCCCCCCC[n+]1ccc2ccccc2c1	–	2.82 µM (active)	–
COC(=O)CCC[N+](C)(C)C	–	–	inactive
CCCCCC/C=C\CCCCCCCC(=O)O	-42.5%	–	–
CC(C)CCCC(C)NC(C)C (stereo unspecified)	-17.2%	–	–
CN(C)c1ccc(C(=C2C=CC(=[N+](C)C)C=C2)c2c(O)c(S(=O)(=O)[O-])cc3cc(S(=O)(=O)O)ccc23)cc1	0.829%	–	–
